This is an account of results in PubChem BioAssay (NCATS).

Results filed as inconclusive are left out. Unmarked numbers belong to inactive results. Calls of active or inactive are those of the source. The call rests on the fitted dose curve; in most records, active means well fitted inhibition curve with a large enough effect; inconclusive means small, poorly fitted or top-dose-only effect; inactive means no such curve, though single readings can be large or run the other way. Where a SMILES comes first, the peptide text is derived from it. [ ]: non-standard residue; d: D form. ξ: configuration not given here. ξPhe(βξ-Me) = CC(c1ccccc1)C(N)C(=O)O; GABA = NCCCC(=O)O
On the % scale 0 is the no-effect control and ±100 the full control effect.

This assay deals with Zika virus NS2B-NS3 protease (linked construct). Briefly: Primary screen NINDS Rhodamine qHTS for Zika virus inhibitors (AID 1347160). Further: nearly all actives have a fitted effect of over 55% in size. The following applies: purified NS2B-NS3 protease, Rhodamine110 substrate fluorescence; series mostly up to 57.1 µM; activity change, negative = inhibition: at the top concentration. In outline:
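Purified NS2B-NS3 protease with the NS2B hydrophilic domain joined by a flexible linker (25 nM) in 10 mM Tris-HCl pH 8.0, 0.01% Tween 20, preincubated 15 min at RT with compound; Rhodamine110 peptide substrate 1.5 µM; fluorescence change over 15 min; 4-parameter Hill fit.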
Turning to `C=C1CCC[C@]2(C)CC[C@@H](C(=C)C(=O)O)[C@H](O)[C@@H]12`, the “activity change, negative = inhibition” value was 31.9%.

As to `NCCCNc1ccc(Nc2nccc(Nc3cc(C4CC4)[nH]n3)n2)cc1`, the “activity change, negative = inhibition” value was 85.2%.

Turning to `CC[C@H](CO)Nc1nc(NCc2ccc(-c3ccccn3)cc2)c2ncn(C(C)C)c2n1`, the “activity change, negative = inhibition” value is 83.8%.

As for `Cc1cnc(NC(=O)Nc2cc(Br)c(C)cc2OCC2CNCCO2)cn1` (centres undefined), the “activity change, negative = inhibition” value was 29.9%.

As for `CNC12CC3C[C@@](C)(C1)C[C@](C)(C3)C2`, the “activity change, negative = inhibition” value was 14%.

Take `CC(=O)C1=C(C)N(c2cccc(C(F)(F)F)c2)C(=O)N[C@H]1c1ccc(C#N)nc1`: the “activity change, negative = inhibition” value is -5.56% [at 15.1 µM].

As for `Cc1c(C(=O)N2CCOc3ccc(-c4ccc(N)nc4)cc3C2)ccc(S(C)(=O)=O)c1F`, the compound was classed as inactive.

Take `O=[N+]([O-])c1cn2c(n1)OCC(OCc1ccc(OC(F)(F)F)cc1)C2` (centres undefined): the “activity change, negative = inhibition” value is -2.97%.

Consider `COc1ccc(C(O)C(C)OC2OC(CO)C(O)C(O)C2O)cc1` (centres undefined), for which the “activity change, negative = inhibition” value is -24% [at 33.1 µM].

Take `CC1=CC(=O)CC(C)(C)C1/C=C/C(C)O[C@@H]1O[C@H](CO)[C@@H](O)[C@H](O)[C@H]1O[C@@H]1OC[C@](O)(CO)[C@H]1O` (some centres undefined): the “activity change, negative = inhibition” value was 17.8% [at 33.1 µM].

`CC12CCC(OC3OC(CO)C(O)C(OC4OC(CO)C(O)C(O)C4O)C3O)CC1=CCC1C2CCC2(C)/C(=C3/COC(=O)C3)CCC12O` (centres undefined): the “activity change, negative = inhibition” value is 18.4% [at 15.1 µM].

As for `CC(C)(C)OC(=O)N1CCC(OCc2nc(-c3ccncc3)no2)CC1`, the “activity change, negative = inhibition” value was -6.03%.

With `COc1cc2ncnc(Nc3ccc(O)cc3)c2cc1OC`, the “activity change, negative = inhibition” value is 13.5%.

As to `C=C(C)C1CCC2(C(=O)O[C@@H]3O[C@H](CO[C@@H]4O[C@H](CO)[C@@H](O)[C@H](O)[C@H]4O)[C@@H](O)[C@H](O[C@@H]4O[C@@H](C)[C@H](O)[C@@H](O)[C@H]4O)[C@H]3O)CCC3(C(=O)O)C(CCC4C5(C)CCC(O)C(C)(C)C5CCC43C)C12` (some centres undefined), the “activity change, negative = inhibition” value is -14.9% [at 15.1 µM].

For `COC(=O)[C@@]1(c2ccc(C)cc2)C[C@H]1CN1CCC(O)(c2ccccc2)CC1`, the “activity change, negative = inhibition” value was 43.1%.

Consider `CC(C)/C=C1\NC(=O)C(C(C)C)n2c1nc1c(c2=O)C=CC=CO1` (centres undefined), for which the “outcome” value is “inactive [at 33.1 µM]”.

Turning to `CC1NC(=O)CCCNC(=O)C(Cc2c[nH]c3ccccc23)NC(=O)C(C)NC(=O)C(C(C)C)NC(=O)C(C(C)c2ccccc2)NC(=O)C(C(C)C)NC1=O` (stereo not drawn) (cyclo([GABA]AV[ξPhe(βξ-Me)]VAW); configuration not given here), the “outcome” value was “inactive [at 15.1 µM]”.

For `CC(C)(O[C@@H]1O[C@H](CO)[C@@H](O)[C@H](O)[C@H]1O)C(OC(=O)/C=C\c1ccc(O)cc1)C(=O)OCc1ccc(O[C@@H]2O[C@H](CO)[C@@H](O)[C@H](O)[C@H]2O)cc1` (some centres undefined), the “activity change, negative = inhibition” value is 3.45% [at 15.1 µM].

As to `O=C(c1cccc(Cl)c1F)N1CCN(Cc2cccc(Nc3nccs3)n2)CC1`, the “activity change, negative = inhibition” value is 23.2%.

`CC(C)c1c2cc(-c3ccnc(NC4CCC(NC5CCOCC5)CC4)n3)ccc2nn1C` (centres undefined): the “activity change, negative = inhibition” value was 27.5%.

Take `COc1ccc(-c2ccc3c(N4CCOCC4)nc(N4CC(C)OC(C)C4)nc3n2)cc1CO` (centres undefined): the “activity change, negative = inhibition” value is -4.02%.

On to `CC(C)(C)c1ccc(S(=O)(=O)NCc2ccc(C(=O)Nc3cccnc3)cc2)cc1`, for which the “activity change, negative = inhibition” value was -13%.

Turning to `NC1(C(=O)NC(CCO)c2ccc(Cl)cc2)CCN(c2ncnc3[nH]ccc23)CC1` (centres undefined), the “activity change, negative = inhibition” value was -10.4%.

For `O=C1CCC=CC1(O)C(=O)OCc1ccccc1O[C@@H]1O[C@H](CO)[C@@H](O)[C@H](O)[C@H]1O` (some centres undefined), the “activity change, negative = inhibition” value is -14.7% [at 33.1 µM].

Regarding `N#Cc1cc(F)cc(-c2nc(-c3ccccn3)no2)c1`, the outcome was inactive.

`C=C(C)C(=O)OC1C(OC(C)=O)/C(C=O)=C\CC/C(CO)=C/C2OC(=O)C(=C)C21` (centres undefined): the “activity change, negative = inhibition” value is 32.2% [at 33.1 µM].

Take `COc1ccc(/C=C\C(=O)O)c(O[C@@H]2O[C@H](CO)[C@@H](O)[C@H](O)[C@H]2O)c1`: the “activity change, negative = inhibition” value is 11.4% [at 33.1 µM].

Consider `CC1=CC2/C=C(\C)CC[C@@H](O)[C@@H](O)[C@@H]3O[C@@H]3C(=O)[C@]23C(=O)N[C@@H](CC(C)C)[C@@H]3[C@@H]1C` (some centres undefined), for which the “outcome” value was “inactive [at 33.1 µM]”.

For the compound `C[C@@H]1O[C@@H](O[C@H]2[C@@H]3C=CO[C@@H](O[C@@H]4O[C@H](CO)[C@@H](O)[C@H](O)[C@H]4O)[C@@H]3[C@@]3(CO)O[C@@H]23)[C@H](OC(=O)/C=C/c2ccc(O)c(O)c2)[C@H](O)[C@H]1O`, the “activity change, negative = inhibition” value was -3.93% [at 15.1 µM].

In the case of `CCCCC1CCN(CCCC(=O)c2ccccc2C)CC1`, the “activity change, negative = inhibition” value was 28.1%.

For the compound `CC(=O)NC1C(OC(C)(C)C2CCC3(C)C=C(C4CCC5C4(C)CC(O)C4OC(C(C)(C)O)CCC45C)CCC3O2)OC(CO)C(O)C1O` (centres undefined), the “activity change, negative = inhibition” value was -7.44% [at 15.1 µM].

Take `O=C(CN1C(=O)C2(CCCC2)NCC1c1cc(F)cc(F)c1)Nc1ccc2c(c1)CC1(C2)C(=O)Nc2ncccc21` (centres undefined): the compound was called inactive.

Regarding `NCc1ccc(Nc2ncc(F)c(Nc3ccccc3)n2)cc1`, the “activity change, negative = inhibition” value was 103%.

In the case of `COc1cc2ncnc(Nc3ccc(F)c(Cl)c3)c2cc1NC(=O)/C=C/CN1CCCCC1`, the “activity change, negative = inhibition” value is 272%.

Turning to `Cc1[nH]c2ccccc2c1CCNC(=O)c1ccccc1F`, the “activity change, negative = inhibition” value is 34.6%.

Take `COC(=O)C1(C)CCC2(C(=O)O)CCC3(C)C(=CCC4C5(C)CC(O)C(OC6OCC(O)C(O)C6O)C(C)(CO)C5CCC43C)C2C1` (centres undefined): the “outcome” value is “inactive [at 15.1 µM]”.

For `CCOc1ccc(NC(=S)N2CCC(C(O)(c3ccccc3)c3ccccc3)CC2)cc1`, the result was inactive.

Turning to `O=C(CC(c1ccccc1)c1ccccc1)N1CCN(C(c2ccccc2)c2ccccc2)CC1`, the “activity change, negative = inhibition” value was -9.34%.

As to `C=C1C(O)CC2C(C(=O)O)=COC(O[C@@H]3O[C@H](COC(=O)/C=C/c4ccc(O)cc4)[C@@H](O)[C@H](O)[C@H]3O)C12` (some centres undefined), the “activity change, negative = inhibition” value is 9.05% [at 33.1 µM].
